Most compounds without a hit are left out; they make up all but 5.9% or so of the library.
ATXN2 expr inh: Primary qHTS for Inhibitors of ATXN expression. HEK-293 ATXN2-luciferase reporter, luminescence, 24 h. AID 1745845, 2022. 360,000 tested, 0.72% active. Potency, µM (series often up to 57 µM), without a hit: top-dose activity change, negative = inhibition, most hits filed as inhibitors; further: on the % scale 0 is the no-effect control and ±100 the full control effect; nearly all actives have a fitted effect of over 55% in size
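qHTS (up to 57 uM final) was run with 24 h compound exposure of reporter cells at 37 °C. Each well was multiplexed: SteadyGlo luminescence measured ATXN2-luciferase expression after a fluorogenic Gly-Phe-AFC viability readout (25 uM final).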
S2 tox: Viability Counterscreen for Primary qHTS for Inhibitors of ATXN expression; Potency, µM (top dose mostly 56.7 µM), most hits filed as cytotoxic; 400,000 tested, 0.49% active; S2 cells (HEK-293 line with an ATXN2-luciferase reporter) viability, CellTiter-Fluor protease fluorescence, 24 h; further: nearly all actives have a fitted effect of over 40% in size
KB-3-1 cytotox: qHTS assay for MDR1-selective chemotherapeutics: Primary screen using the parental adenocarcinoma cell KB-3-1 | 400,000 tested, 1.4% active | Potency, µM (series often up to 46.1 µM), hits mostly cytotoxic | KB-3-1 viability, CellTiter-Glo ATP luminescence, 72 h; further: on the % scale 0 is the no-effect control and ±100 the full control effect; nearly all actives have a fitted effect of over 60% in size
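72 h, 37 °C compound treatment of KB-3-1 parental cells; CellTiter-Glo added, 10 min, luminescence read. Data corrected against DMSO-only plates and normalized before curve fitting.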
HepG2 viability: qHTS for Inhibitors of TGF-b: Cytotox Counterscreen; HepG2 CAGA-GFP viability, ATP luminescence, 18 h; Potency, µM (doses to about 46.1 µM), inactives show at the top dose activity change, negative = cytotoxicity, most hits filed as cytotoxic; 410,000 tested, 0.76% active; AID 588856, 2011
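CellTiter-Glo luminescence gave cytotoxicity after 18 hours at 37 degrees C. The cells were HepG2 CAGA-GFP in 1% FBS DMEM, stimulated with 500 pg/mL TGF-beta after compound addition. %Activity was normalised to no-cell wells (complete cell-killing) and DMSO (no toxicity), and curves were fitted and classified.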
KB-V1 MDR tox: qHTS assay for MDR1-selective chemotherapeutics: Primary screen using the drug-selected MDR subline cells KB-V1 | Potency, µM (titrated, usually from 46.1 µM), usual class: cytotoxic | KB-V1 MDR cells viability, CellTiter-Glo, 72 h | 400,000 tested, 3.4% active; further: on the % scale 0 is the no-effect control and ±100 the full control effect; nearly all actives have a fitted effect of over 60% in size
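KB-V1 cells (P-gp-expressing MDR subline of KB-3-1) in phenol-red-free DMEM with 10% FBS were exposed to library compounds over a concentration series for 72 h at 37 degrees C. Viability read by CellTiter-Glo luminescence; concentration-effect curves fitted after normalization.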
TGFb inhibitor: qHTS for Inhibitors of TGF-b; HepG2 CAGA-GFP TGF-b/SMAD3 reporter, GFP fluorescence, 18 h; TGF-beta stimulated, 500 pg/mL final; Potency, µM (doses to about 46.1 µM), inactives show top-dose activity, negative = inhibition, usual class: inhibitors; 410,000 tested, 1.2% active; further: on the % scale 0 is the no-effect control and ±100 the full control effect; nearly all actives have a fitted effect of over 65% in size
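HEPG2 CAGA-GFP cells (1000/well, DMEM with 1% FBS) were pre-incubated 2 h at 37 degrees C, given compound by pin tool, then stimulated with TGF-beta at 500 pg/mL final for 18 h before per-cell GFP fluorescence imaging.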
* marks the source's active call; other numbers are inactive results; i = inactive; ? = inconclusive; · = not tested or not shown. The call rests on the fitted dose curve; in most records, active means well fitted curve in the direction sought with a large enough effect; inconclusive means small, poorly fitted or top-dose-only effect, or another doubt; inactive means no such curve, though single readings can be large; an effect the other way counts as inactive or inconclusive. Potency means the concentration at half of the fitted maximal effect.

SMILES	ATXN2 expr inh	S2 tox	KB-3-1 cytotox	HepG2 viability	KB-V1 MDR tox	TGFb inhibitor
O=C(CSc1nc2ccc(Cl)cc2[nH]1)c1ccc2c(c1)OCO2	19%	i	i	2%	i	-24%
CC(C)c1ccc2oc(-c3cc(N)ccc3O)nc2c1	-12%	i	i	-37%	18µM*	0%
CCCCN1C(=O)C(O)(CC(=O)c2ccco2)c2cc(Br)ccc21 (stereo not given)	-12%	?	15µM*	-21%	i	-26%
COc1cc(CNC2CCCC2)cc(Cl)c1OCc1ccc(F)cc1	?	?	?	-93%	?	-26%
O=C(c1ccco1)N1N=C(c2ccc(Br)cc2)CC1(O)C(F)(F)F (stereo not given)	3%	i	i	-41%	i	7.9µM*
O=C(Nc1ccc(-c2nc3cc(NC(=O)c4ccc(Cl)cc4)ccc3o2)cc1)c1ccc(Cl)cc1	7%	i	i	9%	i	-2%
COc1cccc(CNC(=O)C2CCN(S(=O)(=O)c3ccc(F)cc3)CC2)c1	4%	?	i	13%	23µM*	2%
Cc1ccc(-c2cnc(NCc3c(F)cccc3Cl)n2C)cc1	148%	i	i	-32%	i	0%
O=C(N1CCN(c2cccc(Cl)c2)CC1)C1(S(=O)(=O)c2ccc(Cl)cc2)CC1	-18%	i	i	-21%	i	7%
CN(CCO)C(=O)c1cn(C2CCN(Cc3ccc(C(F)(F)F)cc3)CC2)nn1	·	i	·	·	·	·
CCOc1ccc(NC(=O)c2cc(S(=O)(=O)NC3CCCC3)ccc2F)cc1	·	·	·	-19%	·	?
Cc1cccc(Cn2c(SCc3ccc(C(=O)NCCc4ccccc4)cc3)nc3cccnc32)c1	-5%	?	?	-2%	18µM*	?
COc1cccc(CN(C)C(=O)c2cc(COc3c(F)cccc3F)on2)c1	8%	i	i	-4%	i	1%
O=C(Nc1ccccc1F)NC1CCN(Cc2nnnn2Cc2ccc(F)cc2)CC1	-12%	i	i	9%	15µM*	-6%
Cc1ccc(CNC(=O)c2c(-c3ccc(F)cc3F)noc2C)o1	3%	i	i	-17%	i	-8%
COc1ccccc1Cc1c(-c2ccc(Cl)cc2)nc2c(C)cc(Br)cn12	?	?	16µM*	13µM*	?	14µM*
CC(C)CCCCCCCCCCCCC(=O)NCC(=O)NC1C(O)C(O)C(Nc2ncnc3nc[nH]c23)OC1C(O)CO (stereo not given)	-66%	i	0.18µM*	-34%	0.16µM*	?
CCOC(=O)C1CCCN(C(=S)Nc2ccc(C)cc2C)C1 (stereo not given)	9%	i	i	-6%	15µM*	1%
CNC(=O)CSc1nnc(-c2ccccn2)n1Cc1ccco1	6%	i	i	-9%	i	-16%
CCc1ccc2occ(CC(=O)Nc3c(C(=O)c4ccccc4)oc4ccccc34)c2c1	4%	i	i	-21%	i	-1%
O=C(Nc1cccc(C(F)(F)F)c1)Nc1ccc2snnc2c1	?	i	?	-57%	?	7.1µM*
CC1(Cc2cccc(C#N)c2)C(=O)Nc2c(Cl)cccc21 (stereo not given)	10%	i	i	14%	i	0%
Cc1nc(NCCc2ccc(Cl)cc2)c2nnn(Cc3ccccc3)c2n1	·	i	i	-3%	i	3%
CC(Oc1ccccc1)C(=O)N1CCc2ccccc2C1 (stereo not given)	-3%	i	i	-1%	i	-11%
COc1ccc(NC(=S)NC(NC(=O)c2cccc(Cl)c2)C(Cl)(Cl)Cl)c([N+](=O)[O-])c1 (stereo not given)	?	?	?	-56%	?	22µM*
SMILES	ATXN2 expr inh	S2 tox	KB-3-1 cytotox	HepG2 viability	KB-V1 MDR tox	TGFb inhibitor
COc1cc(=O)n2c(c1C(=O)NC(C)c1ccco1)CCN(C(=O)c1[nH]c(C)cc1C)CC2 (stereo not given)	·	i	·	·	·	·
O=S(=O)(CCSc1ccccn1)c1nc2ccccc2s1	?	·	i	10µM*	i	8.9µM*
Cc1ccc(F)c(S(=O)(=O)NC(=O)C2(C)CCN2C(=O)CCC2CCCC2)c1 (stereo not given)	15%	i	i	4%	i	8%
COc1ccc(C)cc1NC(=O)CN(C)S(=O)(=O)c1cccs1	-2%	i	i	-20%	?	-30%
COc1ccc(C2=NN(C(N)=S)C(c3ccccc3)C2)cc1 (stereo not given)	21%	i	i	10%	?	-29%
CCCn1nnc(NC(=O)c2cc(Br)cc(Br)c2OC)n1	-13%	i	i	8%	16µM*	1%
Nc1ccc(Cc2ccc(C=O)cc2)cc1	·	·	i	1%	i	-22%
COc1cccc(-n2nnc3c(=O)n(CC(=O)N4CCC(Cc5ccccc5)CC4)cnc32)c1	-22%	?	?	-1%	5.2µM*	-3%
CCCn1c(=N)n(CC(O)COc2cccc(C)c2)c2ccccc21 (stereo not given)	?	?	?	-55%	15µM*	-1%
COc1cccc(/C(O)=C2\C(=O)C(=O)N(c3ccccn3)C2c2cccc(OC)c2OC)c1 (stereo not given)	1%	i	i	-6%	23µM*	7%
COc1ccc(/C=c2\s/c(=C/C(=O)c3ccc(C)cc3)[nH]c2=O)c(OC)c1	-21%	·	i	-3%	i	41%
O=C(OCc1ccccc1)N1C=CCC[C@@H]1c1c(Cl)cccc1Br	2%	i	i	-15%	i	?
O=C(CCNS(=O)(=O)c1ccc2c(c1)CCN2C(=O)C1CC1)Nc1ccc(Cl)cc1	-26%	i	i	-31%	i	-3%
COc1ccc(C(=O)C[n+]2ccc3c(c2)nc(-c2ccccc2)n3C)cc1	7%	i	?	0%	i	7%
O=C(NC1CCCCCC1)C1c2ccccc2C(=O)N1Cc1ccco1 (stereo not given)	-8%	i	i	-5%	21µM*	6%
Cc1nc2ccccn2c1C(=O)/C=C/c1ccc(F)cc1	29%	i	16µM*	-13%	16µM*	?
Cc1ncc2c(c1CNC(=O)c1ccc3c(c1)OCO3)CCN(C(=O)/C=C/c1ccccc1Cl)C2	·	i	·	·	·	·

From PubChem
